Inconclusive results are not listed. Activity calls are given as the source filed them. Calls follow the shape of the dose curve; as a rule, active = well fitted curve in the direction sought with a large enough effect; inconclusive = small, poorly fitted or top-dose-only effect, or another doubt; inactive = no such curve, though single readings can be large; an effect the other way counts as inactive or inconclusive.

Test [1] in a line: qHTS of pediatric cancer cell lines to identify multiple opportunities for drug repurposing: Primary screen for MG 63 (6-TG R) cells (AID 1347105). Also: nearly all actives have a fitted effect of over 50% in size. Also: potency is read from the fitted curve at half-maximal effect. In short, it runs like this: (§1)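 Quantitative HTS format: each compound titrated (MIPE 11 points from 0.78 nM, NPC 8 points from 0.59 nM) onto cells plated 5 hours earlier. After 48 h at 37 degrees C, CellTiter-Glo luminescence was recorded.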

The nature of test [2]: qHTS of pediatric cancer cell lines to identify multiple opportunities for drug repurposing: Primary screen for Rh30 cells (AID 1347107). Also: series mostly up to about 46 µM; nearly all actives have a fitted effect of over 75% in size. Put shortly:
(§2)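 Viability after 48 h compound treatment at 37C, 500-1,000 cells/well, read as ATP luminescence with CellTiter-Glo. Primary screens used 11-point (MIPE, 0.78 nM-46 µM) or 8-point (NPC, 0.59 nM-46 µM) final concentrations; follow-up screens used 11-point dilutions.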

A short description of test [3]: qHTS of pediatric cancer cell lines to identify multiple opportunities for drug repurposing: Primary screen for Rh41 cells (AID 1347108). Also: nearly all actives have a fitted effect of over 70% in size. Also: potency is read from the fitted curve at half-maximal effect. In short, it runs like this: as §1
Test [4] can be described thus: qHTS of pediatric cancer cell lines to identify multiple opportunities for drug repurposing: Confirmatory screen for NB1643 cells (AID 1347109). Also: nearly all actives have a fitted effect of over 45% in size. Also: potency is read from the fitted curve at half-maximal effect. In short, it runs like this: as §2
Test [5] is described as follows: qHTS of pediatric cancer cell lines to identify multiple opportunities for drug repurposing: Confirmatory screen for A673 cells (AID 1347110). Also: nearly all actives have a fitted effect of over 65% in size. Also: potency is read from the fitted curve at half-maximal effect. Put shortly: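 Concentration-response curves came straight from titrations: 11 points (0.78 nM to 46 µM) for MIPE and several concentrations (0.59 nM to 46 µM) for NPC in primary, 11 points in follow-up. Readout: ATP luminescence at 48 h.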

The nature of test [6]: qHTS of pediatric cancer cell lines to identify multiple opportunities for drug repurposing: Confirmatory screen for DAOY cells (AID 1347114). Also: nearly all actives have a fitted effect of over 65% in size. Also: potency is read from the fitted curve at half-maximal effect. Put shortly:
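Viability measured as metabolically active cells via CellTiter-Glo luminescence following 48 hours of compound exposure, 11-point dilutions in confirmatory testing. 500-1,000 cells/well plated 5 hours before dosing; controls were DMSO and 2.3 µM bortezomib.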

A short description of test [7]: qHTS of pediatric cancer cell lines to identify multiple opportunities for drug repurposing: Primary screen for control Hh wild type fibroblast cells (AID 1347106).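 Also: series mostly up to about 46 µM; a drop in luminescence marks cytotoxicity and a rise apparent proliferation; nearly all actives have a fitted effect of over 55% in size.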 Put shortly:
as §2

Test [8] is described as follows: qHTS of pediatric cancer cell lines to identify multiple opportunities for drug repurposing: Confirmatory screen for SK-N-MC cells (AID 1347111).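 Also: potency is read from the fitted curve at half-maximal effect; cells exposed to compound for 48 h before the readout; nearly all actives have a fitted effect of over 70% in size.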 Put shortly: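 SK-N-MC cells at 500-1,000 cells/well in growth media were pre-incubated 5 h, then exposed to compounds at 11-point dilutions for 48 h at 37 degrees C, 5% CO2. Viability was read as CellTiter-Glo luminescence.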

Test [9] can be described thus: qHTS of pediatric cancer cell lines to identify multiple opportunities for drug repurposing: Confirmatory screen for BT-12 cells (AID 1347112). Also: nearly all actives have a fitted effect of over 55% in size. Also: potency is read from the fitted curve at half-maximal effect. In short, it runs like this:
as §2

For the compound `CCCN1CCO[C@@H]2c3cc(O)ccc3OC[C@@H]21`, the Potency entry in test [1], in test [2], in test [3], in [4], in test [5] and in test [6] was “inactive” in each case.

`C[C@]12CC[C@H]3[C@@H](CCC4=CC(=O)CC[C@@]43C)[C@H]1CC[C@H]2OC(=O)CCC1CCCC1`: the Potency result in [7], in [2] and in test [3] was “inactive” each time.

As for `COc1ccc(N(C(=O)Oc2c(C)cccc2C)c2ccnc(Nc3ccc(N4CCN(C)CC4)cc3)n2)c(OC)c1`, the Potency entry in [2] and in test [3] was “inactive” throughout.

With `C=CCON=C(C[C@H]1O[C@@H]2O[C@]3(C)CC[C@@H]4[C@H](C)CC[C@@H]([C@H]1C)[C@@]24OO3)[C@H]1O[C@@H]2O[C@]3(C)CC[C@H]4[C@H](C)CC[C@@H]([C@@H]1C)[C@@]24OO3`, the Potency entry in test [7] and in [2] was “inactive” each time. Further, the Potency in test [3] is 0.469 µM (active); in test [4], 0.414 µM (active); in test [8], 0.147 µM (active); in test [9], 0.261 µM (active); in test [6] it was 1.85 µM (active).

With `Cc1ccccc1-n1c(Cn2ncc3c(N)ncnc32)nc2cccc(C)c2c1=O`, the Potency result in [7], in test [5] and in test [6] was “inactive” each time. Moreover, the Potency is 0.935 µM (active) in test [3], 0.522 µM (active) in [4], 1.04 µM (active) in test [8] and 18.5 µM (active) in test [9].

`NC1=NC(=O)N2CC12` (stereo not given): the Potency entry in [1], in [7], in [2] and in test [3] was “inactive” each time.

As for `O=[N+]([O-])c1c2ccccc2cc2ccccc12`, the Potency result in [7] and in test [2] was “inactive” each time.

For the compound `CC(C)(C)c1cc(C=C(C#N)C#N)cc(Br)c1O`, the Potency result in test [7], in test [2] and in test [3] was “inactive” throughout.

`O=C1C=CC[C@@H]2[C@H]3CCCN4CCC[C@@H](CN12)[C@@H]34`: the Potency entry in test [7] is “inactive”.

`CC[C@@H](C(N)=O)N1CCCC1=O`: the Potency entry in test [7], in [2] and in [3] was “inactive” in each case.

As for `ClC1=C(Cl)[C@]2(Cl)[C@@H]3[C@@H]4C[C@@H]([C@H]5O[C@@H]45)[C@@H]3[C@@]1(Cl)C2(Cl)Cl`, the Potency entry in test [7] and in test [2] was “inactive” throughout.

With `CO/C=C(/C(=O)OC)c1ccccc1Oc1cc(Oc2ccccc2C#N)ncn1`, in test [7], the Potency result was “inactive”.

Take `COC1=C[C@@H]2[C@@H]3Cc4ccc(OC)c(O)c4[C@]2(CCN3C)CC1=O`: the Potency in test [3] is 3.72 µM (active).

Take `C[C@](O)(COc1ccc(C#N)cc1)C(=O)Nc1ccc(C#N)c(C(F)(F)F)c1`: the Potency result in [7], in test [2] and in test [3] was “inactive” throughout.

As for `C=CCC1=C(C)C(OC(=O)C2C(C=C(C)C)C2(C)C)CC1=O` (stereo not given), the Potency result in [1] and in [7] was “inactive” throughout.

`CC(=O)O[C@@]12CO[C@H]1C[C@H](O)[C@@]1(C)C(=O)[C@H](O)C3=C(C)[C@@H](O)C[C@@](O)([C@@H](OC(=O)c4ccccc4)[C@@H]21)C3(C)C`: in test [2], the Potency entry is “inactive”.

As to `CS(=O)(=O)c1ccc(C(=O)C2C(=O)CCCC2=O)c([N+](=O)[O-])c1`, the Potency result in test [7], in test [2], in [4], in test [5], in [9] and in [6] was “inactive” each time.

For `CCCCCC[C@H]1C(=O)O[C@H](C)[C@H](NC(=O)c2cccc(NC=O)c2O)C(=O)O[C@@H](C)[C@@H]1OC(=O)CC(C)C`, the Potency result in test [7] was “inactive”. The Potency was 13.1 µM (active) in test [5] and 0.0465 µM (active) in test [8].

Turning to `CC=C(C)C(=O)N[C@@H](c1ccccc1)[C@@H](O)C(=O)O[C@H]1C[C@@]2(O)[C@@H](OC(=O)c3ccccc3)[C@@H]3[C@]4(OC(C)=O)CO[C@@H]4C[C@H](O)[C@@]3(C)C(=O)[C@H](OC(C)=O)C(=C1C)C2(C)C`, the Potency result in test [2] is “inactive”. In addition, the Potency is 0.0329 µM (active) in test [5] and 0.0369 µM (active) in test [8].

For `Nc1ccc([N+](=O)[O-])cc1`, the Potency result in [7], in [2] and in test [3] was “inactive” in each case.

With `CN1CCN(c2ccc([N+](=O)[O-])c3no[n+]([O-])c23)CC1`, the Potency entry in test [7] and in test [2] was “inactive” throughout.

`Nc1ccc(N=Nc2ccccc2)cc1`: the Potency result in test [7] and in test [3] was “inactive” in each case.

As to `Cc1c(N)nc([C@H](CC(N)=O)NC[C@@H](N)C(N)=O)nc1C(=O)N[C@H](C(=O)N[C@@H](C)[C@H](O)[C@@H](C)C(=O)N[C@@H](C(=O)NCCc1nc(-c2nc(C(=O)NCCC[S+](C)C)cs2)cs1)[C@@H](C)O)C(O[C@H]1O[C@H](CO)[C@H](O)[C@@H](O)[C@@H]1O[C@H]1O[C@H](CO)[C@@H](O)[C@H](OC(N)=O)[C@H]1O)c1cnc[nH]1` (stereo not given in full), the Potency in test [1] was 0.59 µM (active); in [5] it was 9.27 µM (active). In addition, the Potency entry in test [2] and in [3] was “inactive” in each case.

`CC(=O)OCC1=C(C(=O)O)N2C(=O)[C@@H](N)[C@@H]2SC1`: the Potency result in test [1], in [7], in test [2] and in test [3] was “inactive” in each case.

`COc1cc2cc(c1Cl)N(C)C(=O)C[C@H](OC(=O)C(C)C)[C@]1(C)O[C@H]1[C@H](C)[C@@H]1C[C@@](O)(NC(=O)O1)[C@H](OC)C=CC=C(C)C2`: the Potency entry in test [7], in test [2] and in test [3] was “inactive” throughout. For the same compound, the Potency was 65.7 µM (active) in test [4]; 0.001 µM (active) in [5]; 0.0013 µM (active) in [8]; 0.0016 µM (active) in test [9]; 0.0037 µM (active) in [6].

Turning to `O=C(NCC1CCOCC1)c1cnc(Nc2ccc(Cl)cc2Cl)nc1C(F)(F)F`, the Potency in [1] was 29.6 µM (active). The Potency result in [7] and in test [2] was “inactive” in each case.

Consider `COc1cc([C@@H]2c3cc4c(cc3[C@@H](O)C3COC(=O)C32)OCO4)cc(OC)c1O` (stereo not given in full), for which the Potency entry in test [1] and in [2] was “inactive” throughout. Further, the figures for the Potency in [5] and in [6] were 0.522 µM (active) and 0.185 µM (active), respectively.

`CC(=Cc1csc(C)n1)[C@@H]1C[C@H]2O[C@]2(C)CCC[C@H](C)[C@@H](O)[C@@H](C)C(=O)C(C)(C)[C@@H](O)CC(=O)O1`: the Potency result in test [7] and in [2] was “inactive” throughout. Besides, the results for the Potency in [5], in [8] and in test [6] were 0.0074 µM (active), 0.0059 µM (active) and 0.0117 µM (active), respectively.

Source of the values: PubChem BioAssay (NCATS).
